The values that follow come from PubChem BioAssay.

The nature of experiment [1]: antimalarial activity against Dd2 strain (AID 2302;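 active = growth inhibition above 50% at the single 2 µM test dose, taken to imply half-maximal potency below 2 µM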;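 also: 0% = DMSO untreated growth and 100% = chloroquine plus artemisinin killed control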). The following applies: P. falciparum Dd2 in RBCs, LDH growth readout, 72 h; at 2 µM; stronger effect = higher value.
A short description of experiment [2]: human hepatoma cell viability loss – ATP luminescence, cytotoxicity control for P. falciparum antimalarial project, primary screen (AID 2303;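 active = inhibition above 50%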;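 also: 0% = DMSO wells and 100% = digitonin-killed cells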). The following applies: HepG2 viability, 24-48 h, at 10 µM, stronger effect = higher value.
Experiment [3] addresses L-lactate dehydrogenase (Plasmodium falciparum (isolate CDC / Honduras)) (UniProt Q27743). As to the kind of experiment: PfLDH activity inhibition – cell lysate, 3D7 strain, counter-screen for P. falciparum growth inhibition project (AID 2304).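 Also: 0% = vehicle and 100% = reference inhibitor.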 The note with it: P. falciparum 3D7 crude extract, LDH APAD/NBT absorbance; at 2 µM; stronger effect = higher value. Background: Counterscreens check selectivity or assay interference.

The nature of experiment [4]: inhibition of 3D7 malaria parasite growth – strain 3D7 (AID 2306).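 Also: 0% = DMSO wells and 100% = chloroquine plus artemisinin control wells.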 The following applies: P. falciparum 3D7 erythrocytic growth, LDH absorbance, 72 h; at 2 µM; stronger effect = higher value.
Experiment [5] in a line: compounds altering circadian rhythm period length – cell-based, LOPAC library, luminescence reporter (AID 2774).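 Also: values are relative to mean of DMSO wells on each plate.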 The note with it: circadian reporter cells, at 7 µM, actives lie on both sides.

Values joined by “and” are separate entries in the source; they are usually repeats but may differ in a detail not shown here. Equal entries are not always repeated. A number with no mark means an inactive call. Active and inactive are the calls of the source. Unless noted, no rule for the calls is given here.

Chain of L-lactate dehydrogenase (Plasmodium falciparum (isolate CDC / Honduras)) (Q27743 whole entry, looked up): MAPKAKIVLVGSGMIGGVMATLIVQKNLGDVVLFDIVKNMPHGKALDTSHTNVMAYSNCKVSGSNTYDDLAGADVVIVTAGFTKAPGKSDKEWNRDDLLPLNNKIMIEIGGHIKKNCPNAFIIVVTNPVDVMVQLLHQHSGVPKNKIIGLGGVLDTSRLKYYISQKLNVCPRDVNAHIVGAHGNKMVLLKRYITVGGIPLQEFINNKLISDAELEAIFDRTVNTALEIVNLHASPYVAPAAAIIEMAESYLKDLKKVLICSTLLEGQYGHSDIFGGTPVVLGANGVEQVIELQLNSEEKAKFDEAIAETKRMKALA

A word on the inhibition: it is the relative decrease from the control value, in per cent. With `ON=C1CCc2cc(-c3nc(-c4ccc(OCCN5CCCCC5)cc4)[nH]c3-c3ccncc3)ccc21`, the growth inhibition in experiment [1] is 54% (active); in experiment [4] it was 99% (active). Also, the inhibition is 73% (active) in experiment [2] and 3% in experiment [3].
In the case of `N[C@H](CCC(=O)NCS(=O)(=O)O)C(=O)O`, the period change in experiment [5] was 0.005 h.
`CN(C)CCCOc1ccc(-c2nc(-c3ccc4c(c3)CCC4=NO)c(-c3ccncc3)[nH]2)cc1`: the growth inhibition in experiment [1] is 63% (active); in experiment [4] it was 96% (active). Further, the results for the inhibition in experiment [2] and in experiment [3] were 68% (active) and -3%, respectively.
Turning to `Oc1ccc2ccccc2c1C=NNc1nc(Nc2ccccc2)nc(Nc2ccccc2)n1`, the growth inhibition in experiment [1] was 73% (active); in experiment [4] it was 99% (active). Also, the inhibition was 55% (active) in experiment [2] and -2% in experiment [3].
Consider `CCCC(=O)NCCc1c2n(c3ccc(OC)cc13)Cc1ccccc1-2`, for which, in experiment [5], the period change was 0.125 h.
Turning to `C=CC[C@H](C[C@H](O)[C@H](Cc1ccccc1)NC(=O)c1ccc(-c2cccnn2)cc1)C(=O)NC1CCCCC1`, the growth inhibition in experiment [1] is -1%; in experiment [4], 83% (active). For the same compound, the figures for the inhibition in experiment [2] and in experiment [3] were 2% and 4%, respectively.
`CC1CCC(C[C@@H](C(=O)N[C@@H](CCC(=O)N2CCCCC2)C(=O)Nc2nccs2)[C@H](C(C)C)N(O)C=O)CC1` (some centres undefined): the figures for the growth inhibition in experiment [1] and in experiment [4] were 70% (active) and 87% (active), respectively. Also, the inhibition is 38% in experiment [2] and 7% in experiment [3].
For `COc1cc(C=NNc2ccnc3cc(Cl)ccc23)ccc1O` the same measures were 100% (active), 101% (active), 15% and -7%.
The corresponding values for `Nc1cc(C=Cc2ccc(O)cc2)nc2ccccc12` are 14%, 100% (active), 15% and 3%.
The corresponding values for `COc1ccc(Nc2nc(NN=Cc3cc(Br)c(O)cc3O)nc(Nc3ccc([N+](=O)[O-])cc3)n2)cc1` are 23%, 97% (active), 30% and 4%.
Consider `COc1cc(C=C(C2=NC(=O)CS2)c2nc3cccnc3n2C)ccc1O`, for which the results for the growth inhibition in experiment [1] and in experiment [4] were 48% and 89% (active), respectively. For the same compound, the values for the inhibition in experiment [2] and in experiment [3] were 7% and -7%, respectively.
For `Nc1c2c(nc3ccccc13)C(=Cc1ccc(O)cc1)CCC2` the same measures were 6%, 99% (active), 9% and 5%.
`NCCNC(=O)Cc1ccc(NC(=O)Cc2ccc(Nc3ncnc4c3ncn4[C@@H]3O[C@H](CO)[C@H](O)C3O)cc2)cc1` (some centres undefined): the period change in experiment [5] was -0.095 h.
`Oc1cccc(-c2nc(-c3cccc(I)c3)c(-c3ccc(-c4nc(-c5cccc(O)c5)[nH]c4-c4cccc(I)c4)cc3)[nH]2)c1`: the growth inhibition in experiment [1] was 66% (active); in experiment [4], 96% (active). For the same compound, the inhibition in experiment [2] is -4%; in experiment [3], -2%.
The corresponding values for `CC(=NO)C1=C(O)C(c2ccccc2)N(c2ccccc2)C1=O` (centres undefined) are 23%, 99% (active), 12% and -1%.
For the compound `CCC[C@@H](C(=O)NCCc1cccc(OC)c1)N1C(=O)c2c(ccc(OC)c2OC)C1C(=O)Nc1c(C)cccc1C` (some centres undefined), the growth inhibition in experiment [1] is 32%; in experiment [4], 94% (active). Further, the inhibition was 6% in experiment [2] and 3% in experiment [3].
As for `CCCO[C@H](C(=O)OC)[C@@H](CC1Cc2ccccc2C1)C(=O)NCCC1=CCCCC1`, the results for the growth inhibition in experiment [1] and in experiment [4] were 57% (active) and 93% (active), respectively. The inhibition is 6% in experiment [2] and 1% in experiment [3].
For `Cc1cc(-c2cc(-c3ccc(OCCN(C)C)cc3)[nH]c2-c2ccc3c(c2)CCC3=NO)ccn1` the same measures were 92% (active), 100% (active), -13% and -3%.
`COc1ccc2ncc(F)c(CCN3C[C@H](CNCc4nc5c(cc4Cl)OCC(=O)N5)[C@H](O)C3)c2n1`: the growth inhibition is 15% and 23% and 30% in experiment [1]; 93% (active) and 90% (active) in experiment [4]. Besides, the inhibition is 13% and 5% and 12% in experiment [2]; 0% and -2% and 2% in experiment [3].
As for `C[C@@H]([C@@H](CCCc1ccc(Cl)cc1)C(=O)N[C@H](C(=O)Nc1cccnc1)C(C)(C)C)N(O)C=O`, the growth inhibition is 99% (active) in experiment [1] and 100% (active) in experiment [4]. Further, the inhibition in experiment [2] was 7%; in experiment [3] it was 1%.
Turning to `CCN1CCC[C@H]1CNC(=O)c1c(OC)ccc(I)c1O`, the period change in experiment [5] was 0.025 h.
As to `Oc1ccc(C=NNC(=S)Nc2cccc3ccccc23)c(O)c1`, the growth inhibition is 72% (active) in experiment [1] and 89% (active) in experiment [4]. Besides, the inhibition in experiment [2] is 8%; in experiment [3] it was -4%.
The corresponding values for `Oc1ccc(-c2nc(-c3ccc4oc5ccc(-c6[nH]c(-c7ccc(O)cc7)nc6-c6ccccc6)cc5c4c3)c(-c3ccccc3)[nH]2)cc1` are 71% (active), 84% (active), -2% and 3%.
For `CCOc1cc(C=NNc2nc(C)cc(-n3nc(C)cc3C)n2)ccc1O` the same measures were 52% (active), 93% (active), 46% and 2%.
